# About 420 (0.38%) of roughly 110,000 compounds were called active. The sample holds actives, similar compounds and a random draw of the others, so the mix is not that of the screen. Cut-off read from the data, not from the text of the source: active = inhibition above about 30% (passing the limit was not always enough); inconclusive = no clear call, values can overlap the other calls.
# Tested on: RmlC (dTDP-4-dehydrorhamnose 3,5-epimerase) and RmlD (dTDP-4-dehydrorhamnose reductase), coupled enzyme assay
# Test: RmlC and RmlD coupled enzyme inhibitors, primary screen, biochemical, 384-well, compound mixtures, retest (AID 1532)
# Details: 384-well mixture HTS, at 5.5 µM, stronger effect = higher value
# [1] = measured here: mean retest inhibition
smiles,measurement,setting,value
CCc1nnc(SCc2cccc(F)c2)nc1CC,inhibition,,-1.83% (inactive)
Cc1cccc(Nc2nc(NCCO)nc(N3CCCC3)n2)c1,inhibition,,-9.11% (inactive)
COCOc1cc(O)c(C(=O)/C=C/c2ccc(OCOC)c(OCOC)c2)c(OCOC)c1,inhibition,,4.09% (inactive)
COc1cc(/C=C/CO)cc(OC)c1O[C@@H]1O[C@H](CO)[C@@H](O)[C@H](O)[C@H]1O,inhibition,,-10.6% (inactive)
CC(C)NC(=O)NCCCCCCS(C)=O (stereo unspecified),inhibition,,-13.8% (inactive)
CCCCC1=CC2=CC(=O)C(C)(OC(=O)CC)C(=O)C2=CN1CCCOC(C)C (stereo unspecified),inhibition,,21.9% (inactive)
CC1=C(C)C(=O)OC(C(C)C2CCC3C4CC=C5CC(OC6OC(COC7OC(CO)C(O)C(O)C7O)C(O)C(O)C6O)CC(O)C5(C)C4CCC23C)C1 (stereo unspecified),inhibition,,-13.2% (inactive)
C/C=C(/C)C(=O)O[C@@H]1c2cc3c(c4c2[C@@]2(CO4)C(=O)C(OC)=C(OC)C=C2C[C@@H](C)[C@H]1C)OCO3,inhibition,,-2.38% (inactive)
C/C=C(\C)C(=O)NCCN1C2=NC[C@H](Cc3ccc(O)cc3)N2C[C@@H]1Cc1ccc(OC)cc1,inhibition,,6.27% (inactive)
COC(=O)CCCC1=CC2=CC(=O)C(C)(OC(=O)c3cccs3)C(=O)C2=CN1CC(C)C (stereo unspecified),inhibition,,6.81% (inactive)
O=C(C1=C[C@H](c2coc3ccccc3c2=O)C[C@H](OCc2ccc(CO)cc2)O1)N1CCN(Cc2ccccc2)CC1,inhibition,,13.6% (inactive)
C=CCNC(=O)c1ccc2c3n(nc2c1)-c1ccc(C)cc1CO3,inhibition,,-4.6% (inactive)
C[C@H]1CC[C@]2(O[C@@H](CCO)C[C@@H](O)[C@@H]2O)O1,inhibition,,6.2% (inactive)
C=C1C2C[C@H](O)C(C)(C)[C@@]2(O)[C@H](O)C[C@]23C[C@@](C)(O)[C@H](CC[C@H]12)[C@H]3O (stereo partly specified),inhibition,,-7.47% (inactive)
CCO[C@H]1OC(C(=O)Nc2ccccc2)=C[C@@H](C2CC2)[C@@H]1CCCO,inhibition,,-2.12% (inactive)
COc1ccc(CCNC(=O)C2CC3Cn4c(nc5cc(C)c(C)cc54)C3N2C)cc1 (stereo unspecified),inhibition,,5.88% (inactive)
O=C(NCc1ccccc1)C1=C[C@@H](c2ccccc2)C[C@@H](OCCCCO)O1,inhibition,,-11.4% (inactive)
COC(=O)CCCC1=CC2=C(c3ccccc3)C(=O)C(C)(OC(=O)C3CCCC3)C(=O)C2=CN1c1ccc(OC)cc1 (stereo unspecified),inhibition,,6.14% (inactive)
COc1ccc2c(c1)CC[C@@H]1[C@@H]2CC[C@]2(C)C(=O)CC[C@@H]12,inhibition,,0.97% (inactive)
C#CCOCCOCCOCCNc1nc(N2CCN(C(=O)[C@H](C(C)C)n3cc(CCO)nn3)CC2)nc(N2CCN(C(=O)[C@H]([C@@H](C)CC)n3cc(CCCN=C(N)N)nn3)CC2)n1,inhibition,,9.85% (inactive)
CC(=O)Oc1ccc(NC(=O)CCC2CCCCC2)c(C(=O)O)c1,inhibition,,0.91% (inactive)
O=C(Nc1cc2ccccc2oc1=O)C1CCCCC1,inhibition,,-8.93% (inactive)
CC(=O)Oc1ccc2c(C)c(CC(C)O)c(=O)oc2c1 (stereo unspecified),inhibition,,100% (active)
same,inhibition,[1],151%
CC(=O)Nc1cc2ccc(OC(C)=O)cc2oc1=O,inhibition,"above what the read-out allows, likely interference",671% (active)
COC(=O)Cc1c(C)c2ccc(OCC(=O)NCc3ccc4c(c3)OCO4)cc2oc1=O,inhibition,,12.6% (inactive)
O=C(Oc1ccccc1)Oc1ccc2c(c1)oc(=O)c1ccccc12,inhibition,,-16.4% (inactive)
C=CCC1(C(=O)N(C)Cc2ccccc2)CCN(C(=O)OC(C)(C)C)CC1,inhibition,,4.78% (inactive)
NC(=O)C[C@@H]1NC(=O)CNC(=O)c2cc([N+](=O)[O-])cc(I)c2NCCC(C(N)=O)NC1=O (stereo partly specified),inhibition,,-2.76% (inactive)
O=C1c2ccccc2S(=O)(=O)c2cc(N3CCN(c4ccccn4)CC3)ccc21,inhibition,,-10.5% (inactive)
C=CCSc1nnc2c(n1)-c1cccc3cccc-2c13,inhibition,,10.4% (inactive)
COc1ccc(-c2nc3c(s2)CCc2onc(-c4ccc(Br)cc4)c2-3)cc1,inhibition,,-14.4% (inactive)
COC(C[C@@H](O)C[C@@H](O)[C@H](C)OCc1ccccc1)OC,inhibition,,1.16% (inactive)
C=CC(COCc1ccccc1)N(Cc1ccccc1)S(=O)(=O)c1ccccc1Br (stereo unspecified),inhibition,,14.3% (inactive)
CC(C)C[C@H](CO)Nc1nc(N(C)c2cccc(Cl)c2)c2ncn(C(C)C)c2n1,inhibition,,4.1% (inactive)
NCCCC[C@@H]1NC(=O)[C@H](CCC(=O)O)NC(=O)c2cc([N+](=O)[O-])cc(I)c2NCC[C@@H](C(N)=O)NC1=O,inhibition,,-2.74% (inactive)
COC(C[C@@H](O)C[C@H](O)[C@H](C)OCc1ccccc1)OC,inhibition,,8.66% (inactive)
COc1cccc(NC(=S)N(CCc2c(C)[nH]c3ccccc23)Cc2ccco2)c1,inhibition,,-5.74% (inactive)
O=c1cc(-c2ccccc2)[nH]c2cc(F)ccc12,inhibition,,2.31% (inactive)
C=CCCN(Cc1ccccc1)S(=O)(=O)c1ccccc1Br,inhibition,,17.6% (inactive)
COc1ccccc1-c1nc(C#N)c(N2CCC(C(N)=O)CC2)o1,inhibition,,31.8% (active)
same,inhibition,[1],33.6%
COc1ccccc1-c1nnc(SCC(=O)N2CC(C)CC(C)C2)o1 (stereo unspecified),inhibition,,-13.8% (inactive)
CC1CCN(c2oc(-c3ccccc3F)nc2C#N)CC1,inhibition,,19.3% (inactive)
O=C(NC1CC1)C1=C[C@H](c2coc3ccccc3c2=O)C[C@H](OCCCCO)O1,inhibition,,-32.1% (inactive)
O=C(C1=C[C@H](C2CC2)C[C@H](OCc2ccc(CO)cc2)O1)N1CCN(Cc2ccccc2)CC1,inhibition,,2.28% (inactive)
